Screening data as filed in PubChem.
aSyn rescue: rescues yeast growth from alpha-synuclein toxicity. Yeast expressing alpha-synuclein, growth rescue, BacTiter-Glo, 24 h. Potency, µM (doses to about 46.1 µM), for the others: at the highest dose growth rescue (activation), actives largely listed as activators. 370,000 compounds, 0.14% hits; also: potency is read from the fitted curve at half-maximal effect; % of control where 0% means no effect; nearly all actives have a fitted effect of over 65% in size
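Readout is rescue of growth in alpha-synuclein-expressing yeast, so inhibitors of toxicity appear as activators. Growth after 24 hr at 30 deg C in galactose medium is quantified by luminescence.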
CCT modulator: modulators of cytosolic chaperonin (CCT/TRiC) activity. purified chaperonin ATPase assay, HTRF ADP detection, 30 min. activity change, % (no concentration beside the values), hits read low. 360,000 compounds, 0.3% hits. AID 651819; in the data active = activity change below about -30%; also: % is scaled to controls: 0 for no effect and ±100 for the full control effect
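We incubate TRiC, 40 or 20 nM final, with library compounds at 76 uM and 10 uM ATP for 30 min at 37 °C. ADP formed is detected with Transcreener HTRF reagents after 30 min at room temperature.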
FUS yeast rescue: rescues growth of FUS-expressing yeast. 390,000 compounds, 0.24% hits. S. cerevisiae FUS-expressing, growth rescue, OD600, 24 h. Potency, µM (series often up to 76.6 µM), most hits filed as activators;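 also: potency is read from the fitted curve at half-maximal effect; plate controls were DMSO vehicle for no effect and reference control for full effect; nearly all actives have a fitted effect of over 55% in size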
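Cultures pregrown in 2.5% raffinose medium are shifted to minimal medium containing 2% galactose to express toxic FUS. Compounds are tested at several concentrations. After 24hr at 30C, growth is quantified at 600 nm absorbance.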
Mm-Cpn inhibitor: inhibitors of Methanococcus maripaludis chaperonin TRiC (MmCpn); AID 504842; 330,000 compounds, 0.031% hits; Potency, µM (titrated, usually from 76.9 µM), for the others: at the highest dose activity, negative = inhibition, most hits filed as inhibitors; purified Mm-Cpn ATPase, ADP Transcreener TR-FRET; also: potency is read from the fitted curve at half-maximal effect; % is scaled to controls: 0 for no effect and ±100 for the full control effect; nearly all actives have a fitted effect of over 80% in size
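Purified archaeal chaperonin (25 nM final) was preincubated with compound for 10 min at 37°C, then ATP (10 uM final) was added for 30 min at 37°C in Tris pH 7.4/KCl/MgCl2/DTT buffer. ADP was quantified by HTRF Transcreener TR-FRET.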
TDP43 rescue: TDP-43 toxicity inhibition in yeast; TDP-43 expressing yeast growth rescue, BacTiter-Glo, 24 h; Potency, µM (doses to about 46.1 µM), for inactives: at the highest dose growth rescue (activation), most hits filed as activators; 410,000 compounds, 1.8% hits; also: potency is read from the fitted curve at half-maximal effect; % of control where 0% means no effect; nearly all actives have a fitted effect of over 50% in size
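Cell-based yeast growth screen: TDP-43 expression induced in galactose, inoculum OD600=0.02 after raffinose pregrowth to mid-log. Read-out BacTiter-Glo luminescence at 24 hr, 30 deg C; inhibition of toxicity seen as signal increase.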
Abeta rescue: A-beta toxicity reversal in yeast; Potency, µM (doses to about 46.1 µM), usual class: activators; yeast expressing A-beta42, growth rescue, OD600, 48 h; response scale: 0% DMSO, 100% iron-clioquinol control; 410,000 compounds, 0.063% hits; AID 1347071; also: potency is read from the fitted curve at half-maximal effect; nearly all actives have a fitted effect of over 55% in size
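Yeast A-beta toxicity model in growth medium with pinned compounds, 48 h at 30 C; growth read as absorbance at 600 nm. Normalized to FeCl3/clioquinol equimolar mix (positive) and DMSO (negative).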
Starred values were filed as active, the others as inactive. Rows were chosen to be rich in hits. Some 2.3% of all compounds tested hit in one or more screens of this group. Unless noted, calls follow the shape of the dose curve; as a rule, active = well fitted curve in the direction sought with a large enough effect; inconclusive = small, poorly fitted or top-dose-only effect, or another doubt; inactive = no such curve, though single readings can be large; an effect the other way counts as inactive or inconclusive.

For COc1ccccc1C(=O)NCCSCc1ccccc1Cl the results were aSyn rescue -10.4%, CCT modulator 0.2, FUS yeast rescue inactive, Mm-Cpn inhibitor -0.8%, TDP43 rescue 12.6µM* and Abeta rescue inactive.
N/C(=N\OC(=O)CCC1CCCC1)c1ccc([N+](=O)[O-])cc1 was read as aSyn rescue -17.6%, CCT modulator -0.5, FUS yeast rescue inactive, Mm-Cpn inhibitor -4.0%, TDP43 rescue 20µM* and Abeta rescue inactive.
O=C1CC(=O)OC(c2ccc([N+](=O)[O-])cc2)O1 was read as aSyn rescue inconclusive, CCT modulator 0.7, FUS yeast rescue inactive, TDP43 rescue 3.16µM* and Abeta rescue inactive.
For Cc1ccc(-c2cc(C(=O)NN=Cc3cccc4ccccc34)[nH]n2)cc1C the results were FUS yeast rescue inactive.
CC(C)(C)C(=O)CSc1n[nH]c(-c2ccccc2)n1 was read as aSyn rescue -2.0%.
`CCC(C(=O)Nc1ccccc1C(=O)N1CCCC1)N1C(=O)c2ccccc2C1=O` (stereo not given) gave aSyn rescue -13.3%, CCT modulator -0.7, FUS yeast rescue inactive, Mm-Cpn inhibitor 0.6%, TDP43 rescue -16.4% and Abeta rescue inactive.
`Cn1c(-c2c(N)n(CCCc3ccccc3)c3nc4ccccc4nc23)nc2ccccc21` gave aSyn rescue -25.0%, CCT modulator -3.8, FUS yeast rescue 31.6µM*, Mm-Cpn inhibitor -7.5%, TDP43 rescue inconclusive and Abeta rescue inactive.
For CC(=O)c1cccc(NC(=O)c2cnn3c(C)cc(C)nc23)c1 the results were FUS yeast rescue inactive.
`COc1ccc(-c2cc(C(=O)OC3CCOC3=O)c3ccccc3n2)cc1` (stereo not given) gave aSyn rescue -5.5%, CCT modulator -2.6, FUS yeast rescue inactive, Mm-Cpn inhibitor -3.1%, TDP43 rescue 15.8µM* and Abeta rescue inactive.
Screening C=Cc1ccc(C2=CC(=O)C[C@H](c3ccc(OC)cc3)C2)cc1 returned aSyn rescue 8.1%, CCT modulator -0.4, FUS yeast rescue inactive, Mm-Cpn inhibitor -0.3%, TDP43 rescue 15.0% and Abeta rescue inactive.
Screening Cc1nnc(SCc2ccc(Cl)c(Cl)c2)s1 returned aSyn rescue 5.7%, CCT modulator -1.8, Mm-Cpn inhibitor -2.2%, TDP43 rescue 12.6µM* and Abeta rescue inactive.
`O=C(c1cc2c(Cl)nc3ccccc3c2s1)N1CCCCC1` gave FUS yeast rescue inactive, TDP43 rescue 35.5µM* and Abeta rescue inactive.
Screening CCN(CC)c1ncnc2c1ncn2[C@H]1CN(Cc2ccco2)C[C@@H](CO)O1 returned aSyn rescue -3.0%, CCT modulator 2.1, FUS yeast rescue inactive, TDP43 rescue 7.9% and Abeta rescue inactive.
`Cc1ccc(-c2nc3ccccn3c2Nc2ccccc2C)o1` gave aSyn rescue -28.4%.
Screening O=C(/C=N/O)Nc1ccc2sc3ccccc3c2c1 returned aSyn rescue 0.5%, CCT modulator -1.6, FUS yeast rescue inactive, Mm-Cpn inhibitor 1.1%, TDP43 rescue 7.94µM* and Abeta rescue inactive.
Screening CC(C)C(c1nnnn1C1CCCC1)N1CCCc2ccccc21 (stereo not given) returned aSyn rescue 2.7%, CCT modulator -0.7, FUS yeast rescue inactive, Mm-Cpn inhibitor 0.5%, TDP43 rescue 15.8µM* and Abeta rescue inactive.
For COc1ccc(C2=NN(C(=O)c3cccs3)C(c3ccccc3O)C2)cc1 (stereo not given) the results were aSyn rescue 10.6%, CCT modulator -1.2, FUS yeast rescue inactive, Mm-Cpn inhibitor -7.7%, TDP43 rescue 11.8% and Abeta rescue inactive.
`Cn1nc(-c2ccncc2)nc2c(=O)n(C)c(=O)nc1-2` gave aSyn rescue 0.7%.
Screening Clc1ccc(-c2n[nH]c3c2CCC3)cc1Cl returned aSyn rescue -8.1%, CCT modulator -0.2, FUS yeast rescue inactive, Mm-Cpn inhibitor -3.5%, TDP43 rescue 20µM* and Abeta rescue inactive.
Screening S=C(c1ccc(-c2cc(Cl)ccc2Cl)o1)N1CCCCC1 returned aSyn rescue -18.9%, CCT modulator -1.8, Mm-Cpn inhibitor -7.5%, TDP43 rescue 11.8% and Abeta rescue inactive.
For COc1ccc(C(=O)N2N=C(c3cccs3)CC2c2ccccc2O)cc1 (stereo not given) the results were aSyn rescue 17.8µM*, CCT modulator -15.2, FUS yeast rescue inactive, Mm-Cpn inhibitor -7.4%, TDP43 rescue 27.6% and Abeta rescue inactive.
`COc1ccc(Cc2c(-c3ccccc3)nc3c4ccccc4ccn23)c(C)c1` gave aSyn rescue 16.6%, CCT modulator 2.0, FUS yeast rescue inactive, TDP43 rescue 11.2µM* and Abeta rescue inactive.
For CN(C)c1ccc(-c2nn3c(-c4ccco4)nnc3s2)cc1 the results were FUS yeast rescue inactive.
COc1ccc(C(=O)O/N=C2\C(=O)N(C)c3ccccc32)cc1 was read as aSyn rescue 5.62µM*, CCT modulator -1.0, FUS yeast rescue inactive and TDP43 rescue 3.98µM*.
For O=C(CSc1ncccn1)N/N=C/c1ccc(OC2CSC2)cc1 the results were aSyn rescue 6.2%, CCT modulator 1.2, FUS yeast rescue inactive, Mm-Cpn inhibitor 0.9%, TDP43 rescue 11.2µM* and Abeta rescue inactive.
`CC(=O)Nc1sc2c(c1-c1nc3ccccc3s1)CCN(C(C)C)CC2` gave FUS yeast rescue inactive.
O=C1C=C(c2ccc(-c3ccccc3)cc2)C[C@@H](c2ccc(F)cc2)C1 was read as aSyn rescue 0.9%, CCT modulator 0.0, FUS yeast rescue inactive, Mm-Cpn inhibitor -0.6%, TDP43 rescue 0.0% and Abeta rescue inactive.
C=C1C=C(C)n2ncc(C(=O)Nc3ccc(C)cn3)c2N1 was read as aSyn rescue -8.6%.
Screening CCCC(=O)c1cc(F)c(N2CCN(C(=O)OCC)CC2)cc1C returned aSyn rescue -1.3%, CCT modulator 1.6, FUS yeast rescue inactive, Mm-Cpn inhibitor 0.2%, TDP43 rescue 15.8µM* and Abeta rescue inactive.
For Cc1cccc(C(=O)CC(=O)c2cc(Cl)ccc2O)c1 the results were aSyn rescue inconclusive, CCT modulator -1.5, FUS yeast rescue inactive, Mm-Cpn inhibitor inconclusive, TDP43 rescue inconclusive and Abeta rescue inactive.
